# PubChem BioAssay AID1159580 (chemical genetic matrix, 2015)
# In all, about 5,500 compounds went through this assay and about 2,000 (36%) were called active. About 18% were inconclusive and are not listed. This is one part of the list. Unmarked numbers belong to inactive results. Rule as the data show it: active = normalized growth mostly below about 0.91 (no sharp cut-off); inconclusive = no clear call, values can overlap the other calls; inactive = mostly above about 0.92.
# Assay: chemical genetic growth profiling, strain panel (AID 1159580);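 also: tested at 20 µM; growth read once vehicle control cultures reached saturation at 30 °C; 1 = growth at the plate median or of vehicle wells; lower values mean less growth of the strain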
# Conditions: growth OD
# [1] = S. cerevisiae deletion strains, locus YDL101C, strain DUN1, active compounds read low
# [2] = S. cerevisiae deletion strains, locus YHR030C, strain SLT2, active compounds read low
smiles,measurement,setting,value
CC(=O)N/C(=C/c1ccc2c(c1)OCO2)C(=O)O,normalized growth,"S. cerevisiae deletion strains, locus YAL013W, strain DEP1, active compounds read low",1.01
same,normalized growth,"S. cerevisiae deletion strains, locus YBR229C, strain ROT2, active compounds read low",1
same,normalized growth,"S. cerevisiae deletion strains, locus YCL061C, strain MRC1, active compounds read low",1.02
same,normalized growth,[1],1
same,normalized growth,"S. cerevisiae deletion strains, locus YDR150W, strain NUM1, active compounds read low",0.915
same,normalized growth,"S. cerevisiae deletion strains, locus YEL061C, strain CIN8, active compounds read low",1.02
same,normalized growth,"S. cerevisiae deletion strains, locus YGR078C, strain PAC10, active compounds read low",1
same,normalized growth,"S. cerevisiae deletion strains, locus YGR229C, strain SMI1, active compounds read low",1.02
same,normalized growth,[2],1.06
same,normalized growth,"S. cerevisiae deletion strains, locus YHR087W, strain rtc3, active compounds read low",1
same,normalized growth,"S. cerevisiae deletion strains, locus YJL187C, strain SWE1, active compounds read low",1.01
same,normalized growth,"S. cerevisiae deletion strains, locus YJR043C, strain POL32, active compounds read low",1.01
same,normalized growth,"S. cerevisiae deletion strains, locus YJR075W, strain HOC1, active compounds read low",1.02
same,normalized growth,"S. cerevisiae deletion strains, locus YKL190W, strain CNB1, active compounds read low",1.01
same,normalized growth,"S. cerevisiae deletion strains, locus YLR039C, strain RIC1, active compounds read low",1.07
same,normalized growth,"S. cerevisiae deletion strains, locus YLR058C, strain SHM2 (second series), active compounds read low",1.01
same,normalized growth,"S. cerevisiae deletion strains, locus YLR085C, strain ARP6, active compounds read low",1.02
same,normalized growth,"S. cerevisiae deletion strains, locus YLR262C, strain YPT6, active compounds read low",1.07
same,normalized growth,"S. cerevisiae deletion strains, locus YML094W, strain GIM5, active compounds read low",1.01
same,normalized growth,"S. cerevisiae deletion strains, locus YMR219W, strain ESC1, active compounds read low",1
same,normalized growth,"S. cerevisiae deletion strains, locus YMR263W, strain SAP30, active compounds read low",1.01
same,normalized growth,"S. cerevisiae deletion strains, locus YNL153C, strain GIM3, active compounds read low",1.01
same,normalized growth,"S. cerevisiae deletion strains, locus YNL298W, strain CLA4 (second series), active compounds read low",1.01
same,normalized growth,"S. cerevisiae deletion strains, locus YNL322C, strain KRE1, active compounds read low",1
same,normalized growth,"S. cerevisiae deletion strains, locus YNR030W, strain Alg12, active compounds read low",1.01
same,normalized growth,"S. cerevisiae deletion strains, locus YOL006C, strain TOP1, active compounds read low",1.04
same,normalized growth,"S. cerevisiae deletion strains, locus YPL055C, strain LGE1, active compounds read low",0.87
same,normalized growth,"S. cerevisiae deletion strains, locus YPL241C, strain CIN2, active compounds read low",1
same,normalized growth,"S. cerevisiae deletion strains, locus YPR135W, strain CTF4, active compounds read low",0.998
same,normalized growth,"S. cerevisiae strains, strain wild type, active compounds read low",1.02
C/C(=C\c1ccc2c(c1)OCO2)[N+](=O)[O-],normalized growth,"S. cerevisiae deletion strains, locus YAR019C, strain CDC15, active compounds read low",0.0944 (active)
same,normalized growth,"S. cerevisiae deletion strains, locus YBL105C, strain PKC1, active compounds read low",0.089 (active)
same,normalized growth,"S. cerevisiae deletion strains, locus YBR135W, strain CKS1, active compounds read low",0.0821 (active)
same,normalized growth,"S. cerevisiae deletion strains, locus YBR136W, strain MEC1, active compounds read low",0.0972 (active)
same,normalized growth,"S. cerevisiae deletion strains, locus YBR160W, strain CDC28, active compounds read low",0.096 (active)
same,normalized growth,"S. cerevisiae deletion strains, locus YDL017W, strain CDC7, active compounds read low",0.103 (active)
same,normalized growth,"S. cerevisiae deletion strains, locus YDL028C, strain MPS1, active compounds read low",0.108 (active)
same,normalized growth,[1],0.101 (active)
same,normalized growth,"S. cerevisiae deletion strains, locus YDL108W, strain KIN28, active compounds read low",0.107 (active)
same,normalized growth,"S. cerevisiae deletion strains, locus YDL132W, strain cdc53, active compounds read low",0.121 (active)
same,normalized growth,"S. cerevisiae deletion strains, locus YDL214C, strain PRR2, active compounds read low",0.0871 (active)
same,normalized growth,"S. cerevisiae deletion strains, locus YDR052C, strain DBF4, active compounds read low",0.302 (active)
same,normalized growth,"S. cerevisiae deletion strains, locus YDR054C, strain cdc34, active compounds read low",0.1 (active)
same,normalized growth,"S. cerevisiae deletion strains, locus YDR226W, strain ADK1, active compounds read low",0.112 (active)
same,normalized growth,"S. cerevisiae deletion strains, locus YDR477W, strain SNF1, active compounds read low",0.0948 (active)
same,normalized growth,"S. cerevisiae deletion strains, locus YER123W, strain YCK3, active compounds read low",0.0987 (active)
same,normalized growth,"S. cerevisiae deletion strains, locus YER133W, strain GLC7, active compounds read low",0.0948 (active)
same,normalized growth,"S. cerevisiae deletion strains, locus YFL009W, strain cdc4, active compounds read low",0.0975 (active)
same,normalized growth,"S. cerevisiae deletion strains, locus YFL029C, strain CAK1, active compounds read low",0.0944 (active)
same,normalized growth,"S. cerevisiae deletion strains, locus YFR003C, strain YPI1, active compounds read low",0.123 (active)
same,normalized growth,"S. cerevisiae deletion strains, locus YFR019W, strain FAB1, active compounds read low",0.0927 (active)
same,normalized growth,"S. cerevisiae deletion strains, locus YFR028C, strain CDC14, active compounds read low",0.108 (active)
same,normalized growth,"S. cerevisiae deletion strains, locus YGR040W, strain KSS1, active compounds read low",0.0949 (active)
same,normalized growth,"S. cerevisiae deletion strains, locus YGR052W, strain FMP48, active compounds read low",0.11 (active)
same,normalized growth,"S. cerevisiae deletion strains, locus YGR092W, strain DBF2, active compounds read low",0.0972 (active)
same,normalized growth,[2],0.107 (active)
same,normalized growth,"S. cerevisiae deletion strains, locus YHR079C, strain IRE1, active compounds read low",0.113 (active)
same,normalized growth,"S. cerevisiae deletion strains, locus YHR082C, strain KSP1, active compounds read low",0.12 (active)
same,normalized growth,"S. cerevisiae deletion strains, locus YHR205W, strain SCH9, active compounds read low",0.00121 (active)
same,normalized growth,"S. cerevisiae deletion strains, locus YIL147C, strain SLN1, active compounds read low",0.108 (active)
same,normalized growth,"S. cerevisiae deletion strains, locus YJL095W, strain BCK1, active compounds read low",0.107 (active)
same,normalized growth,"S. cerevisiae deletion strains, locus YJL128C, strain PBS2, active compounds read low",0.124 (active)
same,normalized growth,"S. cerevisiae deletion strains, locus YJL157C, strain FAR1, active compounds read low",0.084 (active)
same,normalized growth,"S. cerevisiae deletion strains, locus YJR016C, strain ILV3, active compounds read low",0.0841 (active)
same,normalized growth,"S. cerevisiae deletion strains, locus YJR066W, strain TOR1 (second series), active compounds read low",0.0942 (active)
same,normalized growth,"S. cerevisiae deletion strains, locus YJR066W, strain TOR1, active compounds read low",0.105 (active)
same,normalized growth,"S. cerevisiae deletion strains, locus YKL048C, strain ELM1, active compounds read low",0.106 (active)
same,normalized growth,"S. cerevisiae deletion strains, locus YKL067W, strain YNK1, active compounds read low",0.0865 (active)
same,normalized growth,"S. cerevisiae deletion strains, locus YKL101W, strain HSL1, active compounds read low",0.0966 (active)
same,normalized growth,"S. cerevisiae deletion strains, locus YKL193C, strain SDS22, active compounds read low",0.0838 (active)
same,normalized growth,"S. cerevisiae deletion strains, locus YKL203C, strain TOR2, active compounds read low",0.107 (active)
same,normalized growth,"S. cerevisiae deletion strains, locus YLR113W, strain HOG1, active compounds read low",0.126 (active)
same,normalized growth,"S. cerevisiae deletion strains, locus YLR133W, strain CKI1, active compounds read low",0.0901 (active)
same,normalized growth,"S. cerevisiae deletion strains, locus YLR403W, strain SFP1, active compounds read low",-0.000823 (active)
same,normalized growth,"S. cerevisiae deletion strains, locus YML070W, strain DAK1, active compounds read low",0.0897 (active)
same,normalized growth,"S. cerevisiae deletion strains, locus YMR001C, strain CDC5, active compounds read low",0.0887 (active)
same,normalized growth,"S. cerevisiae deletion strains, locus YMR205C, strain PFK2 (second series), active compounds read low",0.0868 (active)
same,normalized growth,"S. cerevisiae deletion strains, locus YMR277W, strain FCP1, active compounds read low",0.0888 (active)
same,normalized growth,"S. cerevisiae deletion strains, locus YNL006W, strain LST8, active compounds read low",0.0816 (active)
same,normalized growth,"S. cerevisiae deletion strains, locus YNL020C, strain ARK1, active compounds read low",0.0897 (active)
same,normalized growth,"S. cerevisiae deletion strains, locus YNL161W, strain CBK1, active compounds read low",0.0823 (active)
same,normalized growth,"S. cerevisiae deletion strains, locus YNL183C, strain NPR1, active compounds read low",0.114 (active)
same,normalized growth,"S. cerevisiae deletion strains, locus YNL207W, strain RIO2, active compounds read low",0.091 (active)
same,normalized growth,"S. cerevisiae deletion strains, locus YNL222W, strain SSU72, active compounds read low",0.0831 (active)
same,normalized growth,"S. cerevisiae deletion strains, locus YNL307C, strain MCK1 (second series), active compounds read low",0.0968 (active)
same,normalized growth,"S. cerevisiae deletion strains, locus YOL078W, strain AVO1, active compounds read low",0.0833 (active)
same,normalized growth,"S. cerevisiae deletion strains, locus YOL136C, strain PFK27, active compounds read low",0.0926 (active)
same,normalized growth,"S. cerevisiae deletion strains, locus YOR061W, strain CKA2, active compounds read low",0.0859 (active)
same,normalized growth,"S. cerevisiae deletion strains, locus YOR119C, strain RIO1, active compounds read low",0.11 (active)
same,normalized growth,"S. cerevisiae deletion strains, locus YOR231W, strain MKK1, active compounds read low",0.108 (active)
same,normalized growth,"S. cerevisiae deletion strains, locus YOR329C, strain SCD5, active compounds read low",0.0841 (active)
same,normalized growth,"S. cerevisiae deletion strains, locus YPL031C, strain PHO85, active compounds read low",0.0922 (active)
same,normalized growth,"S. cerevisiae deletion strains, locus YPL153C, strain RAD53, active compounds read low",0.101 (active)
same,normalized growth,"S. cerevisiae deletion strains, locus YPL204W, strain HRR25, active compounds read low",0.0962 (active)
same,normalized growth,"S. cerevisiae deletion strains, locus YPL209C, strain IPL1, active compounds read low",0.0837 (active)
same,normalized growth,"S. cerevisiae deletion strains, locus YPL256C, strain CLN2, active compounds read low",0.128 (active)
same,normalized growth,"S. cerevisiae deletion strains, locus YPR025C, strain CCL1, active compounds read low",0.0836 (active)
same,normalized growth,"S. cerevisiae deletion strains, locus YPR106W, strain ISR1, active compounds read low",0.0862 (active)
same,normalized growth,"S. cerevisiae deletion strains, locus YPR111W, strain DBF20, active compounds read low",0.142 (active)
same,normalized growth,"S. cerevisiae deletion strains, strain NNK1, active compounds read low",0.0961 (active)
same,normalized growth,"S. cerevisiae deletion strains, strain TSCII, active compounds read low",0.0923 (active)
